Our source for the composite z-score and z-score values is PubChem BioAssay.

Activity calls are given as the source filed them.

Experiment [1] in a line: small molecules captured by biotinylated probe aFSTL3 – biochemical, small-molecule microarray, fluorescence 635/667, stem cell growth factor project, primary screen (AID 1064).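 Also: measures binding of the biotinylated anti-FSTL3 antibody to printed compounds.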 To be noted: higher = more signal.
Experiment [2] in a line: binders from COS7 lysate, DM2A8 probe, primary screen, torsin A project, cell lysate, small-molecule microarray, fluorescence 635/667 (AID 1065). To be noted: higher = more signal, COS7 lysate expressing mutant human TOR1A.
A short description of experiment [3]: small molecules captured by biotinylated probe aFGF2 – biochemical, small-molecule microarray, fluorescence 635/667, stem cell growth factor project, primary screen (AID 1067).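 Also: measures binding of biotinylated aFGF2 protein to printed compounds on slides; z-score merges feature fluorescence and signal-to-noise across triplicate slides.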 To be noted: higher = more signal.
Experiment [4] is described as follows: small molecules captured by biotinylated probe aFGF10 – biochemical, small-molecule microarray, fluorescence 635/667, stem cell growth factor project, primary screen (AID 1071).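 Also: score merges 667 nm spot intensity and signal to noise from triplicate slides.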 To be noted: higher = more signal.
For experiment [5], the target named is Neurogenic locus notch homolog protein 2 (Homo sapiens) (UniProt Q04721). Kind of experiment: small molecules binding Notch2 protein – biochemical, small-molecule microarray, 635 nm fluorescence, stem cell growth factors, primary screen (AID 1073). The conditions noted are these: higher = more signal.
Sequence of Neurogenic locus notch homolog protein 2 (Homo sapiens) (Q04721 whole entry, looked up, canonical isoform): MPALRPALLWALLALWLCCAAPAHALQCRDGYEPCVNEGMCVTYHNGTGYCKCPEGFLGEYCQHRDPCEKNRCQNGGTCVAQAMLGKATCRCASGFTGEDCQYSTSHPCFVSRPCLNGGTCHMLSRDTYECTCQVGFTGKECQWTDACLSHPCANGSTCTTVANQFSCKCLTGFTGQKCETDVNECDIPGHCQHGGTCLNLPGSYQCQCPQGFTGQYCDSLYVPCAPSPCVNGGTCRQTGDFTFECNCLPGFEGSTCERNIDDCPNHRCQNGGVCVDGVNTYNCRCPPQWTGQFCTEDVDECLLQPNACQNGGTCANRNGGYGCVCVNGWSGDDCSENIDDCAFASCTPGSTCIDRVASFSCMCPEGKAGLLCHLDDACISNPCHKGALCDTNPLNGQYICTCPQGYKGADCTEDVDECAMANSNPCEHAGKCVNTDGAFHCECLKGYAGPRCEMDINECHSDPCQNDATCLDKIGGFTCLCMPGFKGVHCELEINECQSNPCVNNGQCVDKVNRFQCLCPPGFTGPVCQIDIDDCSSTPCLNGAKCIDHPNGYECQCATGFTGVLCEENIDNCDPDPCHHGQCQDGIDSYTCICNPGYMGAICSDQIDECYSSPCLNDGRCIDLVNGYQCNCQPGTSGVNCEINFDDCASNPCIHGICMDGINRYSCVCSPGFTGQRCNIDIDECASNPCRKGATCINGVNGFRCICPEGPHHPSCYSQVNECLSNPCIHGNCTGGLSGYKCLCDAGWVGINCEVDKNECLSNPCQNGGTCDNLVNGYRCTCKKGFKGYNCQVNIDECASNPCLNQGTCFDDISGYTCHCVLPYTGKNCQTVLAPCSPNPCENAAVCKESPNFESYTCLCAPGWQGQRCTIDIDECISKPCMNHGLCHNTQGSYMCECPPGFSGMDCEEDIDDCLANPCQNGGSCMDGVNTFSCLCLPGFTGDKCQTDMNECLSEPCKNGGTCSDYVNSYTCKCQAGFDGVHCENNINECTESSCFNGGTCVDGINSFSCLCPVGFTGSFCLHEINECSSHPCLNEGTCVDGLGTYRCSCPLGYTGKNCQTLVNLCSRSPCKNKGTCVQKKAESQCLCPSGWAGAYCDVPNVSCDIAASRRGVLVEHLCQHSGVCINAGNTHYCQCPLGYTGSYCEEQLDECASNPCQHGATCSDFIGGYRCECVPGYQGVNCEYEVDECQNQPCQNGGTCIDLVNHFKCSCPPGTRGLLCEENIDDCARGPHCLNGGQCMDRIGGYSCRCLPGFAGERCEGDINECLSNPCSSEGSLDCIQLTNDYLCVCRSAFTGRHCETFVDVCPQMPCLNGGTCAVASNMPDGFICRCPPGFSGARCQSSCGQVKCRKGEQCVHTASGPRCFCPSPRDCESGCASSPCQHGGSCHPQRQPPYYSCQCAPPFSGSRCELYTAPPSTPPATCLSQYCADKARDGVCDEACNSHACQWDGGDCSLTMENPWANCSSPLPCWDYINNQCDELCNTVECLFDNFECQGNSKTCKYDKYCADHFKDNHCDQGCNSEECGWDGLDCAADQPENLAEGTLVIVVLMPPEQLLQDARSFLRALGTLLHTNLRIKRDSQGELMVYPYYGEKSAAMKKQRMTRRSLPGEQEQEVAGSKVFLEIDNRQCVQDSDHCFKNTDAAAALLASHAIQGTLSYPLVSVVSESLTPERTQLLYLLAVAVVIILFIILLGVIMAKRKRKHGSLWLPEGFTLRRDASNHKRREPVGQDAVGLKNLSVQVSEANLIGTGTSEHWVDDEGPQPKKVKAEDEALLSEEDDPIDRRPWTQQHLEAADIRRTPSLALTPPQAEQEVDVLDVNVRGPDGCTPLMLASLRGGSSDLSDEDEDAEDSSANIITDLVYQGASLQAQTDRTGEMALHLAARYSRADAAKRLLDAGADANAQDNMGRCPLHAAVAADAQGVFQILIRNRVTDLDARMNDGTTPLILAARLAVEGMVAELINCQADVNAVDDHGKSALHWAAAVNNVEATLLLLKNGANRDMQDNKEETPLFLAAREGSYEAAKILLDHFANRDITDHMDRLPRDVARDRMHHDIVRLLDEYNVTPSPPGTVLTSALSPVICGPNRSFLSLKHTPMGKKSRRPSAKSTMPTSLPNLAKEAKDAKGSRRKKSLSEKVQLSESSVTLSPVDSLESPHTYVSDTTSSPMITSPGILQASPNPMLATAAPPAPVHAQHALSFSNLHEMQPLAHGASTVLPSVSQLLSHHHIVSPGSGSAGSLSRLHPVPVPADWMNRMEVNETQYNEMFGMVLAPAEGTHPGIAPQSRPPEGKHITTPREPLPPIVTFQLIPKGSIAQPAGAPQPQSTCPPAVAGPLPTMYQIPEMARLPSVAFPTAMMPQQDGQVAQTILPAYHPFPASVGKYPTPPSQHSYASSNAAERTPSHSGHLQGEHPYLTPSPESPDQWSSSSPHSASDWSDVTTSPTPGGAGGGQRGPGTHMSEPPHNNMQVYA
The target in experiment [6] is Pro-neuregulin-1, membrane-bound isoform (Homo sapiens) (UniProt Q02297). Kind of experiment: small molecules binding neuregulin-1 protein – biochemical, small-molecule microarray, fluorescence 635/667, psychiatric disease protein project, primary screen (AID 1075).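 Also: score combines 667 nm spot fluorescence with signal to noise.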 The conditions noted are these: NRG1 binding, 635 nm fluorescence, higher = more signal.
Sequence of Pro-neuregulin-1, membrane-bound isoform (Homo sapiens) (Q02297 whole entry, looked up, the tested form may be a part, canonical isoform): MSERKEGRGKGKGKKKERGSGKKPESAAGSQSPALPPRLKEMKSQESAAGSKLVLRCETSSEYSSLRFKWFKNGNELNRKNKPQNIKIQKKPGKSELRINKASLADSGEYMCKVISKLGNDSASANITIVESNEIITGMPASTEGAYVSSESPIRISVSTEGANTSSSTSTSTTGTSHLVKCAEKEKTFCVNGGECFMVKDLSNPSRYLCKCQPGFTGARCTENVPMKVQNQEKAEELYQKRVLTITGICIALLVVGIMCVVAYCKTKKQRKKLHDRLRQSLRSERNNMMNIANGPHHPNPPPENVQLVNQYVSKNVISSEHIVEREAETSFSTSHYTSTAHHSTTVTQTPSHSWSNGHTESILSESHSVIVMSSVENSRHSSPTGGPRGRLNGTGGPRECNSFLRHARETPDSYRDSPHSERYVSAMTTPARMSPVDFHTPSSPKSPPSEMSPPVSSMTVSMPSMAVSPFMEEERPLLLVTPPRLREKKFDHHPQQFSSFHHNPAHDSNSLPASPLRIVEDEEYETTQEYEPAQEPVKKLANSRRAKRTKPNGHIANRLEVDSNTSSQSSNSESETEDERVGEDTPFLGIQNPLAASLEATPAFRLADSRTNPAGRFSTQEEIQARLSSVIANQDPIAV
In experiment [7] the test system is Neuregulin-1 EGF-like domain. Briefly: small molecules binding NRG1 EGF domain – biochemical, small-molecule microarray, 635 nm fluorescence, primary screen (AID 1081).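 Also: binding of the protein to compounds printed on small-molecule microarray slides.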 The conditions noted are these: higher = more signal.
A short description of experiment [8]: FRG1 expression reporter modulators in myotubes – cell-based, C2C12 myotubes, firefly/Renilla luciferase, luminescence, FRG1 inhibition for FSHD, primary screen (AID 1084). To be noted: FRG1 promoter luciferase, higher = more signal, called active from +8 up or from −8 down.
Experiment [9] is described as follows: small molecules captured by biotinylated probe aFST – biochemical, small-molecule microarray, fluorescence 635/667, stem cell growth factor project, primary screen (AID 1086).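 Also: score merges 667 nm fluorescence with signal-to-noise of each printed compound spot.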 The conditions noted are these: higher = more signal.
A short description of experiment [10]: binders of probe aHhip on microarray, primary screen, stem cell growth factor project, biochemical, small-molecule microarray, fluorescence 635/667 (AID 1087).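 Also: score merges spot fluorescence at 667nm with spot signal to noise ratio.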 The conditions noted are these: higher = more signal.

Take `COc1ccc(O[C@H]2C=C[C@@H](c3ccccc3)O[C@@H]2COC(=O)N2CCCCC2)cc1`: the composite z-score in experiment [1] is -0.0055; in [2], 0.38; in experiment [3] it was -0.0493; in experiment [4], -0.479; in [5] it was -0.701; in experiment [6], -0.578. In addition, the results for the composite z-score in experiment [7], in [9] and in [10] were -0.77, -0.0007 and -0.171, respectively. Besides, the z-score in [8] is -0.216 (inactive).

Turning to `C[C@@H]1CCC2C(=O)N(Cc3ccccc3)C[C@@H](O)CN2[C@H]1c1ccc(Br)cc1` (stereo not given in full), the composite z-score in experiment [1] was -0.364; in [2], 0.381; in experiment [3] it was -0.145; in experiment [4] it was 0.84; in experiment [5] it was -0.05; in experiment [6], 0.0596. For the same compound, the composite z-score is 0.963 in experiment [7], -0.0584 in experiment [9] and -0.0618 in experiment [10]. Moreover, in experiment [8], the z-score is -0.765 (inactive).

Turning to `CC1(C)OCC(C(O)C2=CCCCC2=O)CO1` (stereo not given), the composite z-score is -0.495 in experiment [1]; 0.547 in experiment [2]; -0.0607 in [3]; 0.54 in experiment [4]; 0.214 in experiment [5]; 0.366 in experiment [6]. In addition, the composite z-score in [7] was determined as 0.979; in [9], 0.753; in experiment [10] it was 0.065. For the same compound, the z-score in experiment [8] is 0.119 (inactive).

`CC(C)=CCCC(C)=CCON=C1[C@H]2CCn3c(=O)n(C)c(=O)n3[C@H]2[C@H](O)[C@@H]2O[C@H]12`: the composite z-score in experiment [1] is -0.315; in experiment [2] it was 0.491; in experiment [3], -0.156; in experiment [4] it was 0.585; in experiment [5], 0.38; in [6], 0.763. For the same compound, the values for the composite z-score in [7], in [9] and in [10] were 1.05, 0.412 and -0.0673, respectively. In addition, the z-score in experiment [8] was -0.713 (inactive).

`Cc1ccc(S[C@]2(C(=O)NCC(F)(F)F)CC(=O)N(Cc3ccccc3Cl)[C@@H]2c2ccc(CO)cc2I)cc1`: the composite z-score is 0.647 in experiment [1]; -0.193 in experiment [2]; -0.122 in [3]; 0.494 in [4]; -1.23 in experiment [5]; 2.01 in [6]. Further, the composite z-score in experiment [7] is 1.21; in experiment [9], -0.611; in experiment [10] it was -0.284. Also, the z-score in [8] was -1.13 (inactive).

In the case of `COC(=O)[C@@]1(Cc2ccc(F)cc2)[C@@H]2C(=CC(=O)[C@H]2CC(=O)C(=O)N(C)C)CN1C(=O)c1ccccc1`, the composite z-score in [1] is 0.581; in experiment [2] it was -0.293; in experiment [3], 0.293; in experiment [4], 0.663; in experiment [5], 1.71; in experiment [6] it was 1.49. For the same compound, the values for the composite z-score in [7], in experiment [9] and in [10] were 1.36, 1.45 and 2.1, respectively. Also, the z-score in experiment [8] is -0.524 (inactive).

`COC(=O)C1=C(C)[C@@H](O)[C@@H](C)[C@H](c2c(OC)c(OC)c(C)c(OC)c2OC)O1`: the composite z-score was -0.511 in experiment [1]; 0.487 in experiment [2]; -0.131 in experiment [3]; 0.166 in experiment [4]; 0.239 in [5]; -0.412 in experiment [6]. Moreover, the values for the composite z-score in experiment [7], in experiment [9] and in [10] were 0.0778, 0.0017 and -0.0645, respectively. Also, the z-score in [8] was -0.298 (inactive).

Regarding `CC(C)N1CC=CC23O[C@@H]4C=CCCOC(=O)C4[C@H]2C(=O)N(CCCCCCO)[C@@H]3C1=O` (stereo not given in full), the composite z-score in [1] was 0.487; in [2], -1.93; in experiment [3] it was -0.141; in experiment [4], -0.671; in [5], -1.17; in [6] it was 1.2. For the same compound, the composite z-score in experiment [7] is 0.896; in experiment [9] it was -0.357; in experiment [10], -0.236. The z-score in experiment [8] was -0.121 (inactive).

`CO[C@H]1COC(=O)[C@@H]2CCCN2C(=O)CC=C[C@@H](C)[C@H](OC)COC(=O)CC=C[C@@H]1C`: the composite z-score in experiment [1] is -0.57; in experiment [2], 1.62; in experiment [3], -0.163; in experiment [4] it was -0.0218; in experiment [5] it was -0.256; in experiment [6] it was -0.796. Also, the values for the composite z-score in experiment [7], in experiment [9] and in experiment [10] were 0.659, 0.152 and 0.176, respectively. In addition, in experiment [8], the z-score is -1.1 (inactive).

For the compound `COCCCNC(=O)[C@@]1(C)c2ccccc2C(=O)N(Cc2ccc(OC(F)(F)F)cc2)[C@H]1c1ccc(CO)cc1`, the composite z-score is 0.729 in [1]; -0.255 in experiment [2]; -0.116 in experiment [3]; -0.0476 in experiment [4]; -0.505 in experiment [5]; 0.785 in experiment [6]. Also, the composite z-score in experiment [7] is 1.45; in experiment [9] it was 0.153; in experiment [10] it was 0.213. For the same compound, in [8], the z-score was -2.6 (inactive).

For `O=C1[C@H]2[C@H]3[C@H](O)[C@H](O)CC(=NO[C@@H]4O[C@H](CO)[C@@H](O)[C@H](O)[C@H]4O)[C@@H]3CC[C@H]2C(=O)N1c1ccc(F)cc1F`, the composite z-score in experiment [1] is -0.383; in experiment [2], 1.17; in experiment [3], -0.125; in experiment [4], 0.442; in experiment [5], 0.482; in experiment [6] it was -0.141. For the same compound, the composite z-score in experiment [7] was determined as 0.386; in [9], 0.0076; in experiment [10], 0.2. Further, in experiment [8], the z-score is 1.06 (inactive).

Take `CC(CCN1CCc2nc(-c3ccccc3)c(-c3ccccc3)cc2C1)=NOC[C@@H](C)[C@H](OCc1ccccc1)C(C)C`: the composite z-score was -0.0574 in experiment [1]; -1.01 in experiment [2]; -0.172 in experiment [3]; -0.756 in experiment [4]; -1.63 in experiment [5]; 0.0189 in experiment [6]. In addition, the values for the composite z-score in [7], in experiment [9] and in experiment [10] were -0.0462, -0.32 and -0.206, respectively. Also, in [8], the z-score is 0.764 (inactive).

As to `C=CC[C@@H]1C=C[C@H](ON=Cc2ccc(C(=O)N3[C@H](c4ccc(C)cc4)[C@@H](C)CC[C@H]3C(=O)OC)cc2)[C@@H](CO)O1`, the composite z-score in experiment [1] was -0.482; in experiment [2], 0.835; in experiment [3], -0.0687; in experiment [4] it was 0.304; in experiment [5], 0.842; in experiment [6] it was 0.0373. Also, the composite z-score is 0.586 in experiment [7], 0.108 in experiment [9] and -0.0994 in experiment [10]. In addition, the z-score in experiment [8] is 0.274 (inactive).

With `C=C(COC)/C(=C/C[C@H](OC(=O)c1ccncc1)c1ccc(CO)o1)c1cc(C(=O)OC)ccc1OC`, the composite z-score in experiment [1] is -0.393; in experiment [2] it was 0.649; in [3] it was 0.0026; in experiment [4], 0.905; in [5] it was 0.614; in experiment [6] it was 0.407. Also, the composite z-score in [7] is 0.716; in [9], 0.404; in experiment [10] it was -0.123. For the same compound, the z-score in experiment [8] was 0.0676 (inactive).

As for `O=C1[C@H]2[C@H]3[C@H](O)[C@H](O)CC(=NOC[C@@H](O)COCc4ccco4)[C@@H]3CC[C@H]2C(=O)N1c1ccc(F)cc1F`, the composite z-score in experiment [1] is -0.469; in experiment [2] it was 1.4; in experiment [3] it was -0.128; in experiment [4], 0.138; in [5] it was 0.21; in [6], -0.592. Further, the figures for the composite z-score in [7], in [9] and in experiment [10] were -0.574, -0.128 and 0.177, respectively. Further, in [8], the z-score was -0.24 (inactive).

On to `CCN1C(=O)[C@H]2[C@H]3[C@H](O)[C@H](O)CC(=NOCc4ccccc4)[C@H]3CC[C@H]2C1=O`, for which the composite z-score is -0.5 in experiment [1]; 0.391 in experiment [2]; -0.116 in experiment [3]; 0.611 in [4]; 0.262 in [5]; -0.0759 in experiment [6]. Further, the composite z-score in [7] was -0.0363; in experiment [9], 0.214; in experiment [10] it was -0.226. For the same compound, the z-score in experiment [8] is 0.273 (inactive).

With `CCN1C(=O)[C@H]2[C@H]3[C@H](O)[C@H](O)CC(=NO[C@@H]4O[C@H](CO)[C@@H](O)[C@H](O)[C@H]4O)[C@@H]3CC[C@H]2C1=O`, the composite z-score in [1] was -0.0837; in [2], 0.0566; in experiment [3] it was -0.211; in [4], -0.078; in experiment [5], -1.21; in experiment [6] it was 0.485. Besides, the composite z-score in [7] is -1.11; in experiment [9], -0.402; in experiment [10] it was 0.354. Further, the z-score in experiment [8] was 0.183 (inactive).
